From PubChem BioAssay
NPC1 promoter act: activates the NPC1 promoter; 320,000 tested, 2.4% active; Huh7 NPC1 promoter luciferase reporter, 24 h; Potency, µM (series often up to 9.22 µM), inactives show top-dose activation, actives largely listed as activators; AID 485313; further: % of control where 0% means no effect; nearly all actives have a fitted effect of over 60% in size
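Luminescence from an NPC1 promoter-driven luciferase reporter in stably transfected Huh7 cells was measured after 24 h compound treatment at 37 °C, followed by 10 min ambient incubation with luciferase detection reagent.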
FLuc modulator: counter-screen for miR-21 project: firefly luciferase inhibitors or activators; P08659; purified FLuc, Km substrates, luminescence inhibition; Potency, µM (highest dose often 57.5 µM), inactives show at the highest dose activity change, negative = inhibition, actives largely listed as inhibitors; 360,000 tested, 6.9% active; AID 588342;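 further: plate controls were vehicle for no effect and reference inhibitor for full effect; nearly all actives have a fitted effect of over 55% in size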
Target sequence (P08659 whole entry, looked up): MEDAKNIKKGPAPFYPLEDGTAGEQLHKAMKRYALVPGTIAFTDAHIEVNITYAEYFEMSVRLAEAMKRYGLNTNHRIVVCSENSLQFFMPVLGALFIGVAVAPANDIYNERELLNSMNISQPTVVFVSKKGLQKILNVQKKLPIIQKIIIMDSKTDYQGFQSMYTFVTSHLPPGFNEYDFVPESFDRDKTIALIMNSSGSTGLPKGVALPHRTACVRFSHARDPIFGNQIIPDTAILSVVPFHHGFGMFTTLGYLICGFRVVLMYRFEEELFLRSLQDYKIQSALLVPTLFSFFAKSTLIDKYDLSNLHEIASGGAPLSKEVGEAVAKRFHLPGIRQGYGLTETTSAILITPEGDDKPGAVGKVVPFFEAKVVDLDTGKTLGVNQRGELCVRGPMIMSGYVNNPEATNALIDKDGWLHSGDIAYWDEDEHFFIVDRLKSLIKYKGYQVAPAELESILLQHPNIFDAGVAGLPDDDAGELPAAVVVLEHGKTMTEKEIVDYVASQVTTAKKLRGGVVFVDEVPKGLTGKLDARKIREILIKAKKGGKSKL
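Purified P. pyralis luciferase (10nM final) with 10uM D-luciferin and 10uM ATP (Km levels) in 50mM Tris acetate pH 7.5, 10mM Mg acetate, 0.01% Tween-20, 0.05% BSA; qHTS 6-point titration, ~60 µM downward; luminescence read.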
ELG1 genotox: inducers of genotoxicity in HEK293T ELG1-luciferase cells. 330,000 tested, 1.3% active. Potency, µM (doses to about 46 µM), for the others: at the top dose activity change, positive = activation, actives largely listed as activators. AID 504466. HEK293T ELG1-luciferase reporter, luminescence, 16 h; further: % of control where 0% means no effect; nearly all actives have a fitted effect of over 60% in size
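Step 1: seed 2,000 HEK293T ELG1-luciferase cells per well. Step 2: add compound or DMSO, incubate 16 hr at 37 °C. Step 3: ONE-Glo, 30 min at room temperature, read luminescence.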
SMN2 splice enh: SMN2 splice variant enhancement | HEK293 SMN2-luciferase splicing reporter, luminescence, 30-36 h | Potency, µM (titrated, usually from 46.1 µM), for the others: at the highest dose activity change, positive = activation, actives largely listed as activators | 210,000 tested, 2.8% active; further: % of control where 0% means no effect; nearly all actives have a fitted effect of over 55% in size
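qHTS luciferase splicing reporter: luminescence rises when SMN2 exon 7 is included in transfected HEK293 cells. Compound exposure lasted 30-36 h at 37C, with 4.5 mM final sodium butyrate as control, followed by a ONE-Glo read.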
Rab9 prom act: activators of Rab9 promoter; Huh7 Rab9 promoter-luciferase reporter, luminescence, 24 h; Potency, µM (titrated, usually from 9.22 µM), for the others: at the highest dose activation, negative = inhibition, hits mostly activators; 320,000 tested, 2.8% active; further: % of control where 0% means no effect; nearly all actives have a fitted effect of over 60% in size
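Huh7 cells stably carrying Rab9 promoter–luciferase reporter, plated 1500 cells/well, compound added after 2 h and incubated 24 h at 37 °C; luciferase luminescence then read after 10 min with detection reagent.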
KinaseGlo FLuc: counter-screen: inhibitors of Kinase-Glo firefly luciferase; Kinase-Glo luciferase, ATP luminescence, 8 min; Potency, µM (doses to about 38.3 µM), inactives show at the highest dose activity change, negative = inhibition, actives largely listed as inhibitors; Q27757; 200,000 tested, 0.28% active; AID 1379; further: on the % scale 0 is the no-effect control and ±100 the full control effect; nearly all actives have a fitted effect of over 60% in size
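Kinase-Glo luciferase light output from ATP and luciferin was measured with 10 uM ATP, within the enzyme's linear range. Buffer: 50 mM imidazole pH 7.2, 50 mM KCl, 7 mM MgCl2, 0.01% Tween 20, 0.05% BSA; luminescence read after 8 min at ambient temperature.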
* marks the source's active call; other numbers are inactive results; ? = inconclusive; nt = no result given. Rows were chosen to be rich in hits. Some 7.4% of all compounds tested hit in one or more screens of this group. The call rests on the fitted dose curve; in most records, active means well fitted curve in the direction sought with a large enough effect; inconclusive means small, poorly fitted or top-dose-only effect, or another doubt; inactive means no such curve, though single readings can be large; an effect the other way counts as inactive or inconclusive. Potency means the concentration at half of the fitted maximal effect.

SMILES	NPC1 promoter act	FLuc modulator	ELG1 genotox	SMN2 splice enh	Rab9 prom act	KinaseGlo FLuc
COC(=O)c1sccc1NC(=O)Nc1cc(C)cc(C)c1	4%	7.6µM*	?	nt	-5%	nt
Fc1cccc(Cl)c1CNc1ccc(N2CCCC2)cc1	14%	9.5µM*	6%	-12%	17%	-1%
CCOc1ccc(/C=N/Nc2nc(C)cs2)c(O)c1	1.6µM*	3.8µM*	16%	nt	1.8µM*	nt
CCOC(=O)c1sc(=NC(=O)c2ccccc2)n(C)c1C	-1%	2.1µM*	?	8.9µM*	19%	-7%
CC1(C)c2ccccc2-c2nc3ccccc3cc2C1O (stereo not drawn)	-5%	15µM*	0%	nt	4%	nt
CN(Cc1ccccc1)c1ncnc2c1cnn2-c1ccccc1	2.5µM*	6µM*	18µM*	5.6µM*	2.8µM*	-3%
CC(C)CC(NC(=O)C1CCC(C)CC1)C(=O)Nc1ccc2c(c1)OCCO2 (stereo not drawn)	22%	17µM*	?	7%	27%	-4%
Cc1ccc(C(=O)N2CCC(C)CC2)cc1NC(=O)c1nsc2ccccc12	nt	-21%	nt	nt	nt	nt
O=C(N/C=C/c1ccco1)NCc1ccccc1	-2%	-10%	0%	7%	1%	1%
Cc1cc(C)c(NC(=O)COc2ccccc2C(=O)Nc2ccc3c(c2)oc2ccccc23)c(C)c1	-4%	13µM*	13%	-4%	0%	14%
O=C(Nc1ccncc1)c1ccc2c(c1)C(=O)N(CC1CCCO1)C2=O (stereo not drawn)	-2%	-6%	2%	-3%	-1%	3%
CCC(=O)Nc1ccc(NC(=S)NC(=O)c2oc3ccccc3c2C)cc1	-4%	0%	10%	9%	-4%	-1%
CSc1ncnc2c1cnn2-c1ccc(C)cc1C	22%	?	12%	-22%	?	2%
COc1ccc(NC(=O)c2cc(-c3ccco3)on2)cc1	-1%	?	-6%	?	18%	10%
COc1ccccc1-n1cnnc1SCC(=O)Nc1cccc(S(N)(=O)=O)c1	-1%	-2%	-13%	nt	-6%	nt
Cc1ccc(Cn2ccnc2C(=O)Nc2ccccc2)cc1	4µM*	7.6µM*	?	16µM*	1.6µM*	1%
COc1cccc2cc(C(=O)N3CCc4ccccc4C3)c(=O)oc12	0%	17µM*	?	-5%	6%	-5%
CCC(=O)Nc1cccc(-c2cn3cccc(C)c3n2)c1	?	7.6µM*	12%	nt	?	nt
O=C(N/N=C/c1cn(-c2ccccc2)nc1-c1cccs1)c1ccncc1	0%	11µM*	-2%	2%	-2%	-11%
N#Cc1ccc(Cn2ccnc2C(=O)Nc2ccccc2)cc1	4%	?	8%	-7%	6%	-7%
COc1ccc(C2c3[nH]c4ccccc4c3CCN2Cc2ccoc2)c(F)c1 (stereo not drawn)	5%	1%	-3%	nt	-14%	4%
CC(C)(C)c1ccc(/C=C/C(=O)N2CCOCC2)cc1	?	11µM*	?	3.2µM*	?	0%
Cc1ccc(NC(=O)O/N=C/c2ccc(N(C)C)cc2)cc1	?	12µM*	15%	nt	26%	nt
COc1ccc(OC)c(CNC(=O)C2CCC(=O)N2C(C)C)c1 (stereo not drawn)	0%	0%	-2%	nt	2%	nt
CN(C)/C=C/C(=O)c1ccc(-c2ccc(Cl)cc2Cl)o1	?	9.5µM*	?	?	4.5µM*	1%
C/C(=N\Nc1nc2ccccc2[nH]1)c1ccc2c(c1)OCO2	14%	27µM*	-5%	0%	15%	-4%
CC(C)N(C(=O)CSc1ccc(S(=O)(=O)N2CCCCC2)cn1)c1ccccc1	-6%	nt	-5%	nt	1%	nt
N#C/C(=C(/O)CCl)c1nc(-c2ccccc2)cs1	2%	?	14%	nt	17%	nt
